# Rows were chosen to be rich in hits. Some 18% of all compounds tested hit in one or more screens of this group.
# TDP1 block – TDP1 (human) enzyme inhibition. Potency, µM (top dose mostly 130 µM), inactives show top-dose activity change, negative = inhibition, actives largely listed as inhibitors. AID 485290. actives 0.28% (n = 350,000). recombinant TDP1, AlphaScreen DNA substrate cleavage. Q9NUW8; note: potency is the fitted concentration of half-maximal effect; nearly all actives have a fitted effect of over 40% in size
# Target sequence (Q9NUW8 whole entry, looked up): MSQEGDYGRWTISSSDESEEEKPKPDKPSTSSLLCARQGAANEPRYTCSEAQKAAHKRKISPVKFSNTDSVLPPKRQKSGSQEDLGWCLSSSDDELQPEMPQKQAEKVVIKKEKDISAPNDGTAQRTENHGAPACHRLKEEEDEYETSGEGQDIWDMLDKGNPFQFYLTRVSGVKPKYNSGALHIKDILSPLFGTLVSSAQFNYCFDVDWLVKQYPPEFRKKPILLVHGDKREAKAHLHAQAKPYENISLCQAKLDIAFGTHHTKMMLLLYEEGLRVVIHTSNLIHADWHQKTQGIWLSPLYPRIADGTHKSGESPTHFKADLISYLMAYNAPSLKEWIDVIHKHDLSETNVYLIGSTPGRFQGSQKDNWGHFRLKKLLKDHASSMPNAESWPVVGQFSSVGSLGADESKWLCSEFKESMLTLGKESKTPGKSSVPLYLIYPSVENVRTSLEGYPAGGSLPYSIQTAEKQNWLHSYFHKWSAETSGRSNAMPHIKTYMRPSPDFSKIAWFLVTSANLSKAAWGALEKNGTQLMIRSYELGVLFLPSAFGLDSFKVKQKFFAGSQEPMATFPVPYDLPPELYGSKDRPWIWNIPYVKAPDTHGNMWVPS
#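 Signal: AlphaScreen proximity between streptavidin donor and anti-FITC acceptor beads on intact substrate. Reaction: Tdp1 1 nM, substrate 15 nM final, 5 min RT after 15 min compound preincubation.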
# Six1-Eya2 blk – blocks human Six1 binding to Eya2 | Q15475+O00167 | AlphaScreen GST-Six1/His-Eya2 binding, biochemical; stronger effect = lower value | activity change, % (no concentration beside the values) | actives 0.56% (n = 360,000) | AID 651725; in the data active = activity change below about -65%; inconclusive = mostly about -30% to -63%
#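 AlphaScreen luminescence read after one hour at 37 °C in darkness. Pin-transferred compounds met GST-Six1 and His-Eya2 protein (5X stock 250 nM/500 nM) plus glutathione donor and Ni-chelate acceptor beads (5X, 50 ug/mL).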
# DT40 TDP1 CPT – DT40-hTDP1 cell growth loss with CPT; chicken DT40 Tdp1-/-;hTDP1 cells + 20 nM CPT, ATP luminescence, 48 h; Potency, µM (series often up to 46.2 µM), without a hit: top-dose activity change, negative = growth inhibition, usual class: inhibitors; actives 12% (n = 420,000); note: potency is the fitted concentration of half-maximal effect; nearly all actives have a fitted effect of over 55% in size
#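 Chicken DT40 Tdp1-/- cells stably complemented with human TDP1 were seeded at 400 cells/well in medium containing 20 nM camptothecin, exposed to pin-transferred compounds, and grown at 37 °C for at least 48 hr. Viability was read as ATP luminescence.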
# IL-1B inflam inh – inhibitors of inflammasome signaling (IL-1 beta secretion) | THP-1 LPS/ATP IL-1B secretion, AlphaLISA, 16 h; stronger effect = lower value | activity change, % at 57.5 µM | actives 4.7% (n = 360,000); in the data active = activity change below about -50%; inconclusive = mostly about -30% to -49%
#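 THP-1 cells pretreated 1 hr with compounds (up to 57.5 uM final), then stimulated with LPS (250 ng/mL final) plus ATP (1.25 mM final); secreted IL-1B measured by AlphaLISA after 16 hr, decreased signal indicating inhibition.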
# CtBP-E1A blk – CtBP/E1A binding inhibition. actives 0.49% (n = 340,000). activity change, % (no concentration beside the values). AlphaScreen GST-E1A/His-CtBP binding, 1536-well; stronger effect = lower value; in the data active = activity change below about -65%; inconclusive = mostly about -30% to -63%
#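 GST-E1A and His-tagged CtBP (125 nM each as 5X stock) were preincubated with pin-transferred compound for 2 h at 37 °C in the dark, then glutathione donor and nickel acceptor beads were added for 1 h before AlphaScreen reading.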
# DT40 TDP1 no CPT – qHTS for Inhibitors of human tyrosyl-DNA phosphodiesterase 1 (TDP1): qHTS in cells in absence of CPT; DT40 Tdp1-/- hTDP1 cells, no CPT, ATP luminescence, 48 h; Potency, µM (top dose mostly 46.2 µM), for inactives: top-dose activity change, negative = growth inhibition, usual class: inhibitors; actives 15% (n = 420,000); note: potency is the fitted concentration of half-maximal effect; nearly all actives have a fitted effect of over 55% in size
#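 A cellular qHTS used chicken DT40 cells lacking endogenous Tdp1 but carrying stably transfected human TDP1. Compounds were applied without camptothecin, and cell growth kinetics were judged by ATP-dependent luminescence after ≥48 hr.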
# Numbers without * were called inactive; u = inconclusive; x = not tested or not shown; ! = not confirmed by another sample; [ ] = another dose, or the depositor's remark. Unless noted, calls come from the whole dose curve; as a rule, active = well fitted curve in the direction sought with a large enough effect; inconclusive = small, poorly fitted or top-dose-only effect, or another doubt; inactive = no such curve, though single readings can be large; an effect the other way counts as inactive or inconclusive. % is set by controls: 0 for no effect and ±100 for the full control effect.
SMILES,TDP1 block,Six1-Eya2 blk,DT40 TDP1 CPT,IL-1B inflam inh,CtBP-E1A blk,DT40 TDP1 no CPT
O=C(CSc1nc2ccccc2c(=O)n1-c1ccc(F)c(Cl)c1)Nc1ccc2c(c1)CCC2,x,1,u,0,3,-19%
CC(NCc1ccc(Cl)c(Cl)c1)C(O)c1ccccc1 (centres undefined),1%,4,16µM*,u,8,u
CN(C)C(=O)Oc1ccnc2cc(Cl)ccc12,2%,8,7%,-73*,2,u
O=c1c2ccccc2nc(/C=C/c2ccc(O)cc2)n1-c1ccc(O)cc1,x,20,u,-14,x,u
COCCNC(=O)CN1C(=O)CN=C(c2ccccc2)c2ccccc21,5%,-2,19%,15,5,2%
COc1ccc(NC(=O)CSc2nc(-c3ccco3)cc(C(F)(F)F)n2)cc1OC,-2%,x,1.5µM*,x,x,0.92µM*
O=c1c2ccccc2nc(N2CCCC2)n1-c1ccc(Cl)cc1,0%,18,21µM*,25,24,16µM*
CN1CCC2=C[C@@H](O)[C@@H]3OC(=O)c4cc5c(cc4C3C21)OCO5 (some centres undefined),2%,x,-25%[9.04 µM],x,x,-26%[9.04 µM]
Cc1ccc(Cn2nnnc2CN2CCC(n3nnc4cc(C)ccc43)CC2)cc1,6%,0,u,u,-1,u
CCOC(=O)CC(SP1(=S)OCC2(CCCCC2)CO1)C(=O)OCC (centres undefined),x,4,-2%,-7,-1,-6%
CCOC(=O)[C@]12Cc3ccccc3[C@H]1N(CCC(=O)OC)C(=O)c1ccccc12,x,35,18µM*,x,-9,16µM*
COC(=O)C1=C(c2ccc(F)cc2OCc2ccccc2)C[C@@H]2CC[C@H]1N2C(=O)NCCOc1ccccc1,0%,-14,u,u,-5,16µM*
NC(Cc1cc(O)c(O)cc1O)C(=O)O (centres undefined),0.18µM*,x,5µM*,x,x,6.3µM*
O=c1[nH]c(=S)n(-c2ccc(Cl)cc2)c(O)c1C=Nc1ccc(N2CCOCC2)cc1,1%,-13,-20%,15,-18,1%
CN=C1CN(O)C(c2ccccc2)=c2cc(Cl)ccc2=N1,x,3,u,0,1,u
COc1ccccc1OP(=O)(Nc1cccnc1)Oc1ccccc1OC,-1%,4,u,3,2,12µM*
O=C(c1ccc(C(F)(F)F)cc1)C1CCCN(Cc2ccc(CO)o2)C1 (centres undefined),8%,3,u,-4,x,u
CCN(CC)CCCNC(=O)c1c(O)c2ccccc2n(Cc2ccccc2)c1=O,1%,22,18µM*,-29,0,23µM*
O=C(Nc1ccc(C(=O)O)cc1)Oc1ccc(N(CCCl)CCCl)cc1,x,5,0.41µM*,1,3,0.73µM*
COc1ccccc1N(CC(=O)NC1CCCC1)C(=O)c1cnn(C(C)C)c1,0%,-2,-15%,-19,0,-8%
CC(C)NC[C@H](O)c1ccc(N)c(C#N)c1,14%[56.1 µM],x,1%,x,x,-20%
COc1cccc(C(=O)NCc2nc(-c3cccc(NC(=O)c4ccoc4C)c3)oc2C)c1OC,x,x,u,x,x,6.5µM*
O=C1Nc2ccc(Cl)cc2C(c2ccccc2Cl)=NC1O (centres undefined),7%,x,u,x,x,-95%
CC(C)Cc1nc2cccnc2n1C1CCNCC1,1%,x,-28%,x,x,-14%
Cc1ccc(-c2nc3ccccc3c(=O)n2-n2cccc2)cc1,6%,4,16µM*,-8,2,12µM*
SMILES,TDP1 block,Six1-Eya2 blk,DT40 TDP1 CPT,IL-1B inflam inh,CtBP-E1A blk,DT40 TDP1 no CPT
CC(=NCCN1CCOCC1)c1c(O)n(Cc2ccccc2)c(=O)[nH]c1=O,7%,4,-1%,-6,-5,-1%
C[C@]12C[C@@H](O)[C@H](O)CC1=CCC1C2CC[C@]2(C)C(=O)CCC12 (some centres undefined),0%,2,-6%,16,7,4%
CCC(C)NC(=O)CCC(=O)OC1O[C@H]2OC3(C)CC[C@H]4[C@H](C)CCC(C1C)C24OO3 (some centres undefined),x,3,0.21µM*,u,8,0.18µM*
Cc1cc(=O)[nH]c(CCl)n1,0%,-1,u,96,2,u
Cc1c(C(=O)c2ccccc2)c2ccccc2n1C,x,0,u,20,x,-16%
CCCc1cc2c(n1Cc1ccco1)C(C)C1CN(C(=O)c3ccccc3)C(C)(C(=O)OC)C21 (centres undefined),-1%,x,x,x,x,x
COc1cccc(O)c1CN1CCCC(C(=O)c2ccccc2SC)C1 (centres undefined),-1%,-16,16µM*,-29,-7,18µM*
C/C(=N\OC(=O)NC(C)C)c1sc(-c2ccccc2)nc1C,1%,-10,u,u,2,u
COC(=O)C1=C(c2c(C)noc2C)C[C@@H]2CC[C@H]1N2C(=O)NC1Cc2ccccc2C1,0%,6,1%,16,x,-13%
O=c1[nH]c(=O)n(Cc2ccc(F)cc2)c(O)c1C=NCCN1CCCCC1,0%,-1,-14%,12,7,1%
CCOC(=O)[C@]12Cc3ccccc3[C@H]1N(Cc1ccccc1)C(=O)c1ccccc12,x,17,u,-7,x,u
CCCn1c(C)c(C(=O)c2cccc3ccccc23)c2ccccc21,-5%[56.1 µM],-7,27µM*!,-21,2,13µM*
CN(CC=CCN(C)P(=S)(N1CC1)N1CC1)P(=S)(N1CC1)N1CC1,x,0,1.6µM*,8,-3,1.8µM*
CCCCNC(=O)c1c(N)n(Cc2ccc3c(c2)OCO3)c2nc3ccccc3nc12,-7%,0,29µM*,-30,29,u
c1ccc2c(CN3CCCCCCC3)c[nH]c2c1,3%,-2,0.65µM*,15,-11,1.5µM*
